The source holds several records for some structures; these can differ, active in one and inactive in another. The source made the active and inactive calls. How the source made its calls: active means hit-call score of the fitted dose curve at least 0.9, where 1 is the maximum; inactive means score below 0.9.
assay: ATG_AP_1_CIS: Attagene CIS-FACTORIAL HepG2 Assay for human Activator Protein 1 (AP-1) (AID 2282931); settings: HepG2 Attagene cis-factorial AP-1 reporter mRNA; actives raise or lower the signal
Description: ATG_CIS is a cell-based, multiplexed-readout assay that uses HepG2, a human liver cell line, with measurements taken at 24 hours after chemical dosing in a 24-well plate.ATG_AP_1_CIS is one of 52 assay component(s) measured or calculated from the ATG_CIS assay. It is designed to make measurements of mRNA induction, a form of inducible reporter, as detected with fluorescence intensity signals by Reverse transcription polymerase chain reaction (RT-PCR) and Capillary electrophoresis technology.Data from the assay component ATG_AP_1_CIS was analyzed into 1 assay endpoint. This assay endpoint, ATG_AP_1_CIS, was analyzed with bidirectional fitting relative to DMSO as the negative control and baseline of activity. Using a type of inducible reporter, measures of mRNA for gain or loss-of-signal activity can be used to understand the reporter gene at the transcription factor-level as they relate to the gene FOS and JUN. Furthermore, this assay endpoint can be referred to as a primary readout, because this assay has produced multiple assay endpoints where this one serves a reporter gene function. To generalize the intended target to other relatable targets, this assay endpoint is annotated to the dna binding intended target family, where the subfamily is basic leucine zipper.
Human liver HepG2 cells are transiently transfected with multiple reporter transcription units (MRTUs) in 6-well plates using FuGene 6 reagent (Roche; 3 ml FuGene/1 mg DNA). The MRTU constructs are regulated by a cis-regulating element (promoter). […] A major difference between the CIS and TRANS system is that in CIS activities of endogenous TFs are measured, whereas the TRANS assay evaluates changes in activities of exogenous, chimeric NR-Gal4 proteins. […] At the end of 24 hour incubation, total RNA was isolated using TriZol reagent (Invitrogen). The isolated RNA is then reverse-transcribed using oligo(dT) primer and Mo-MLV reverse transcriptase (Invitrogen) with DNAse I (Ambion) treatment for 30 min. The one-tenth of the produced cDNA was amplified by PCR using Taq DNA polymerase (Invitrogen) and two reporter sequence-specific primers. The PCR products were fluorescently labeled by primer extension with 6-arboxyfluorescein (6-FAM) 5'-labeled reporter sequence-specific primer (2 min at 95 C, 20 s at 68 C and 10 min at 72 C) and these products were digested with 5U of HpaI (New England Biolabs) for 2h at 37 C. The fragments were purified using Qiaquick PCR columns (Qiagen), analyzed on an ABI 3130xL genetic analyzer (Applied Biosystems) with peak positions identified by using a set of X-rhodamine (ROX)-labeled MapMarker1000 molecular weight standards (BioVentures). The raw capillary electrophoresis data was processed using Attagraph software (Attagene).

SMILES	outcome	AC50
CCC1(c2ccc(N)cc2)CCC(=O)NC1=O (stereo not given)	inactive	
O=C(NCO)NCO	inactive	
O=[N+]([O-])c1ccc2c3c(cccc13)CC2	inactive	
CN(C)N=O	inactive	
CCC(C)(C)c1ccc(O)c(C(C)(C)CC)c1		12.8 µM (active)
CC12CC1(C)C(=O)N(c1cc(Cl)cc(Cl)c1)C2=O (stereo not given)	inactive	
Cc1ccccc1N	inactive	
C=CC(=O)N(C)C	inactive	
CCC(=O)c1ccccc1	inactive	
CC(C)CCCCCCOC(=O)c1ccccc1C(=O)OCCCCCCC(C)C	inactive	
O=C1C(Cl)=C(Cl)C(=O)c2ccccc21	inactive	
C[C@@H](Oc1ccc(Cl)cc1Cl)C(=O)O	inactive	
Oc1c(I)cc(I)cc1I	inactive	
ClCc1cccnc1	inactive	
C[C@]12CC[C@H](O)CC1=CC[C@@H]1[C@@H]2CC[C@]2(C)C(=O)CC[C@@H]12	inactive	
N#Cc1ccccn1	inactive	
O=C1CCCN1	inactive	
CC(=O)C(Cl)C(=O)N(C)C (stereo not given)	inactive	
CC(C)(c1ccccc1)c1ccc(O)c(C(C)(C)c2ccccc2)c1		7.38 µM (active)
CC(=[OH+])/C=C(/C)[O-].CC(=[OH+])/C=C(/C)[O-].CC(=[OH+])/C=C(/C)[O-].[Fe]	inactive	

SMILES	outcome	AC50
CC(C)(C)c1cc(O)ccc1O		66.7 µM (active)
CC(=[OH+])/C=C(/C)[O-].CC(=[OH+])/C=C(/C)[O-].CC(=[OH+])/C=C(/C)[O-].[Al]	inactive	
CCOP(=S)(OCC)SCSP(=S)(OCC)OCC	inactive	
BrCCBr	inactive	
O=[N+]([O-])c1ccc(O)c([N+](=O)[O-])c1	inactive	
CCCCOCCOC(C)=O	inactive	
CCOP(=O)(CN(CCO)CCO)OCC	inactive	
Cc1cc(=O)[nH]o1	inactive	
c1cc[c]([Hg][c]2ccccc2)cc1	inactive	
COC(=O)c1sccc1S(=O)(=O)NC(=O)Nc1nc(C)nc(OC)n1	inactive	
CCCCCCCCc1ccc(O)cc1	inactive	18.7 µM (active)
CCC(C)c1cccc(C(C)CC)c1O (stereo not given)	inactive	
Nc1ccc(Cl)cc1C(=O)c1ccccc1	inactive	
C[C@H]1O[C@@H](O[C@H]2[C@@H](O)C[C@H](O[C@H]3[C@@H](O)C[C@H](O[C@H]4CC[C@@]5(C)[C@H](CC[C@@H]6[C@@H]5CC[C@]5(C)[C@@H](C7=CC(=O)OC7)CC[C@]65O)C4)O[C@@H]3C)O[C@@H]2C)C[C@H](O)[C@@H]1O		13.6 µM (active)
Nc1ccc(-c2ccc(N)c(Cl)c2)cc1Cl	inactive	
Cc1cc(Cl)ccc1O[C@H](C)C(=O)O	inactive	
O=C/C=C/c1ccccc1	inactive	
ClC1=C(Cl)[C@]2(Cl)[C@H]3[C@H]([C@H]4C=C[C@H]3C4)[C@@]1(Cl)C2(Cl)Cl	inactive	
CC1CN1P(=O)(N1CC1C)N1CC1C (stereo not given)	inactive	

Reference: PubChem BioAssay (EPA / NIEHS)
